Measurements reported in the supplement of paper PMC8007513.
Where a name gives a salt, the structure may show the parent alone. ± gives the standard error. Hit rate of the full screen: of about 1,300 compounds, about 130 (10%) showed an effect of 50% or more. Shown is part of a subset that was picked to be rich in strong results.

Tested on: Trichoderma virens ATCC 9645
Experiment: growth yield (OD600) with compound + IPBC relative to untreated control; higher = less growth inhibition
Conditions: compound concentration: 100 uM, IPBC concentration: 200 ng/ml
In short: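 Trichoderma virens ATCC 9645 spores from 7-day potato dextrose agar plates were suspended in potato dextrose broth at 15,000 spores ml^−1. Aliquots of 100 μl with library compounds at 100 μM final, with or without a co-applied biocide at 200 ng ml^−1, were grown in 96-well plates at 30 °C. OD600 was read at 40 h and 72 h on a BioTek EL800. Growth is expressed relative to the control without either agent, as means of duplicate screens.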

Row | SMILES | growth yield (40 h) [%] | growth yield (72 h) [%]
1 | CN1CCN(CCCN2c3ccccc3Sc3ccc(C(F)(F)F)cc32)CC1 [Trifluoperazine dihydrochloride] + CCCCNC(=O)OCC#CI [3-iodo-2-propynyl butylcarbamate (IPBC)] | 4.45 ± 0.95 | 3.46 ± 0.1
2 | Cc1ccc(C(=O)c2ccc(CC(=O)O)n2C)cc1 [Tolmetin sodium salt dihydrate] + CCCCNC(=O)OCC#CI [3-iodo-2-propynyl butylcarbamate (IPBC)] | 77.8 ± 4.8 | 83.9 ± 2.3
3 | COc1ccc(C(=O)NCc2cccnc2)cc1C(=O)NCc1cccnc1 [Picotamide monohydrate] + CCCCNC(=O)OCC#CI [3-iodo-2-propynyl butylcarbamate (IPBC)] | 91.2 ± 5.1 | 97 ± 3.9
4 | COc1cccc2c1C(=O)c1c(O)c3c(c(O)c1C2=O)C[C@@](O)(C(=O)CO)C[C@@H]3O[C@H]1C[C@H](N)[C@H](O)[C@H](C)O1 [Doxorubicin hydrochloride] + CCCCNC(=O)OCC#CI [3-iodo-2-propynyl butylcarbamate (IPBC)] | 8.1 ± 1.1 | 34.8 ± 20
5 | COC[C@@H](NC(C)=O)C(=O)NCc1ccccc1 [Lacosamide] + CCCCNC(=O)OCC#CI [3-iodo-2-propynyl butylcarbamate (IPBC)] | 85.6 ± 1.4 | 93.66 ± 0.73
6 | N=C(N)NCCN1CCCCCCC1 [Guanethidine sulfate] + CCCCNC(=O)OCC#CI [3-iodo-2-propynyl butylcarbamate (IPBC)] | 81.3 ± 4.1 | 90.2 ± 4.4
7 | O=C1C(CC[S+]([O-])c2ccccc2)C(=O)N(c2ccccc2)N1c1ccccc1 (centres undefined) [Sulfinpyrazone] + CCCCNC(=O)OCC#CI [3-iodo-2-propynyl butylcarbamate (IPBC)] | 106 ± 9.2 | 105 ± 2.4
8 | CNCCCN1c2ccccc2CCc2ccccc21 [Desipramine hydrochloride] + CCCCNC(=O)OCC#CI [3-iodo-2-propynyl butylcarbamate (IPBC)] | 70.4 ± 1.4 | 93.5 ± 3.4
9 | CC(C)OC(=O)C(C)(C)Oc1ccc(C(=O)c2ccc(Cl)cc2)cc1 [Fenofibrate] + CCCCNC(=O)OCC#CI [3-iodo-2-propynyl butylcarbamate (IPBC)] | 65.4 ± 1.3 | 76.3 ± 1.9
10 | CC(=O)OCC1=C(C(=O)O)N2C(=O)[C@@H](N)[C@H]2SC1 [Cephalosporanic acid, 7-amino] + CCCCNC(=O)OCC#CI [3-iodo-2-propynyl butylcarbamate (IPBC)] | 85.1 ± 3.8 | 94.6 ± 3.1
11 | CC[C@H]1OC(=O)C[C@@H](O)[C@H](C)[C@@H](O[C@@H]2O[C@H](C)[C@@H](O[C@H]3C[C@@](C)(O)[C@@H](O)[C@H](C)O3)[C@H](N(C)C)[C@H]2O)[C@@H](CC=O)C[C@@H](C)C(=O)/C=C/C(C)=C/[C@@H]1CO[C@@H]1O[C@H](C)[C@@H](O)[C@@H](OC)[C@H]1OC [Tylosin] + CCCCNC(=O)OCC#CI [3-iodo-2-propynyl butylcarbamate (IPBC)] | 95.3 ± 7.9 | 95.1 ± 3
12 | CC(C)NC[C@@H](O)COc1ccc(CC(N)=O)cc1 [(R)-(+)-Atenolol] + CCCCNC(=O)OCC#CI [3-iodo-2-propynyl butylcarbamate (IPBC)] | 101 ± 2.1 | 98.48 ± 0.52
13 | O=c1[nH]c(=O)n([C@H]2C[C@H](O)[C@@H](CO)O2)cc1F [Floxuridine] + CCCCNC(=O)OCC#CI [3-iodo-2-propynyl butylcarbamate (IPBC)] | 4.45 | 19.1 ± 2.3
14 | COc1cccc2c1C(=O)c1c(O)c3c(c(O)c1C2=O)C[C@@](O)(C(C)=O)C[C@@H]3O[C@H]1C[C@H](N)[C@H](O)[C@H](C)O1 [Daunorubicin hydrochloride] + CCCCNC(=O)OCC#CI [3-iodo-2-propynyl butylcarbamate (IPBC)] | 9.21 ± 1.6 | 44.7 ± 1.3
15 | O=C(NCCNCC(O)COc1ccc(O)cc1)N1CCOCC1 (centres undefined) [Xamoterol hemifumarate] + CCCCNC(=O)OCC#CI [3-iodo-2-propynyl butylcarbamate (IPBC)] | 92.4 ± 1.6 | 94.39 ± 0.63
16 | CC(CN(C)C)CN1c2ccccc2CCc2ccccc21 (centres undefined) [Trimipramine maleate salt] + CCCCNC(=O)OCC#CI [3-iodo-2-propynyl butylcarbamate (IPBC)] | 75.1 ± 0.79 | 93.97 ± 0.84
17 | CCN(CC)C(C)C(=O)c1ccccc1 (centres undefined) [Amfepramone hydrochloride] + CCCCNC(=O)OCC#CI [3-iodo-2-propynyl butylcarbamate (IPBC)] | 102 ± 15 | 102 ± 9.3
18 | OCCN1CCN(CCCN2c3ccccc3Sc3ccc(C(F)(F)F)cc32)CC1 [Fluphenazine dihydrochloride] + CCCCNC(=O)OCC#CI [3-iodo-2-propynyl butylcarbamate (IPBC)] | 2.86 | 2.31 ± 0.21
19 | O=c1[nH]c(=O)n([C@H]2C[C@H](O)[C@@H](CO)O2)cc1C(F)(F)F [Trifluridine] + CCCCNC(=O)OCC#CI [3-iodo-2-propynyl butylcarbamate (IPBC)] | 90.4 ± 6.2 | 92.7 ± 4
20 | O=C1OCCN1/N=C/c1ccc([N+](=O)[O-])o1 [Furazolidone] + CCCCNC(=O)OCC#CI [3-iodo-2-propynyl butylcarbamate (IPBC)] | 76.2 ± 8.6 | 88.9 ± 5.2
21 | CN(C)CCCN1c2ccccc2CCc2ccccc21 [Imipramine hydrochloride] + CCCCNC(=O)OCC#CI [3-iodo-2-propynyl butylcarbamate (IPBC)] | 81 ± 1.9 | 96.28 ± 0.21
22 | NS(=O)(=O)c1cc2c(cc1Cl)N=CNS2(=O)=O [Chlorothiazide] + CCCCNC(=O)OCC#CI [3-iodo-2-propynyl butylcarbamate (IPBC)] | 102.6 ± 0.32 | 106 ± 2.8
23 | O=c1[nH]cc(F)c(=O)[nH]1 [5-fluorouracil] + CCCCNC(=O)OCC#CI [3-iodo-2-propynyl butylcarbamate (IPBC)] | 36.9 | 58.1 ± 1.3
24 | O=c1[nH]c(=O)n([C@H]2C[C@H](O)[C@@H](CO)O2)cc1I [Idoxuridine] + CCCCNC(=O)OCC#CI [3-iodo-2-propynyl butylcarbamate (IPBC)] | 87.8 ± 2.1 | 89.04 ± 0.52

Row | SMILES | growth yield (40 h) [%] | growth yield (72 h) [%]
25 | CC1(C)O[C@@H]2[C@@H](CO[C@@]3(COS(N)(=O)=O)OC(C)(C)O[C@@H]23)O1 [Topiramate] + CCCCNC(=O)OCC#CI [3-iodo-2-propynyl butylcarbamate (IPBC)] | 89 ± 5.1 | 93.1 ± 5.9
26 | CCOc1ccc(Cc2nccc3cc(OCC)c(OCC)cc23)cc1OCC [Ethaverine hydrochloride] + CCCCNC(=O)OCC#CI [3-iodo-2-propynyl butylcarbamate (IPBC)] | 55 ± 2.2 | 82.3 ± 2.2
27 | CN1CCOC(c2ccccc2)c2ccccc2C1 (centres undefined) [Nefopam hydrochloride] + CCCCNC(=O)OCC#CI [3-iodo-2-propynyl butylcarbamate (IPBC)] | 83.4 ± 1.1 | 93.1 ± 1.1
28 | CC(=O)N[C@@H](CC(=O)N[C@@H](CCC(=O)O)C(=O)O)C(=O)O [Spaglumic acid] + CCCCNC(=O)OCC#CI [3-iodo-2-propynyl butylcarbamate (IPBC)] | 95.6 ± 7.3 | 95.1 ± 7
29 | CN(C)CCCN1c2ccccc2Sc2ccc(C(F)(F)F)cc21 [Triflupromazine hydrochloride] + CCCCNC(=O)OCC#CI [3-iodo-2-propynyl butylcarbamate (IPBC)] | 46.4 ± 2.9 | 81.3 ± 4.3
30 | Nc1nc(=O)[nH]cc1F [Flucytosine] + CCCCNC(=O)OCC#CI [3-iodo-2-propynyl butylcarbamate (IPBC)] | 88.5 ± 2.1 | 90.4 ± 0.63
31 | CO[C@@H]1[C@@H](O[C@@H]2O[C@H](C)[C@@H](O[C@H]3C[C@@](C)(O)[C@@H](OC(=O)CC(C)C)[C@H](C)O3)[C@H](N(C)C)[C@H]2O)[C@@H](CC=O)C[C@@H](C)[C@@H](O)/C=C/C=C/C[C@@H](C)OC(=O)C[C@H]1OC(C)=O [Josamycin] + CCCCNC(=O)OCC#CI [3-iodo-2-propynyl butylcarbamate (IPBC)] | 100 ± 4.5 | 103 ± 3.5
32 | OC(CCCN1CCCCC1)(c1ccccc1)c1ccccc1 [Diphenidol hydrochloride] + CCCCNC(=O)OCC#CI [3-iodo-2-propynyl butylcarbamate (IPBC)] | 89.4 ± 2.4 | 96.7 ± 3.4
33 | CC(=O)c1ccc2c(c1)N(CCCN(C)C)c1ccccc1S2 [Acetopromazine maleate salt] + CCCCNC(=O)OCC#CI [3-iodo-2-propynyl butylcarbamate (IPBC)] | 70.84 ± 0.32 | 91.6 ± 0.94
34 | CN(C)CCCN1c2ccccc2Sc2ccccc21 [Promazine hydrochloride] + CCCCNC(=O)OCC#CI [3-iodo-2-propynyl butylcarbamate (IPBC)] | 71.95 ± 0.16 | 90.8 ± 3.8
35 | CN1CCN2c3ccccc3Cc3ccccc3C2C1 (centres undefined) [Mianserine hydrochloride] + CCCCNC(=O)OCC#CI [3-iodo-2-propynyl butylcarbamate (IPBC)] | 82.6 ± 1.3 | 94.1 ± 1.8
36 | CN1CCC(=C2c3ccccc3Sc3ccccc32)CC1 [Pimethixene maleate] + CCCCNC(=O)OCC#CI [3-iodo-2-propynyl butylcarbamate (IPBC)] | 56.1 ± 1.4 | 88 ± 2
37 | C[C@]12CC[C@H](O)C[C@H]1CC[C@@H]1[C@@H]2CC[C@]2(C)[C@@H](C3=CC(=O)OC3)CC[C@]12O [Digitoxigenin] + CCCCNC(=O)OCC#CI [3-iodo-2-propynyl butylcarbamate (IPBC)] | 79.58 ± 0.48 | 87.36 ± 0.52
38 | CSc1ccc2c(c1)C(N1CCN(C)CC1)Cc1ccccc1S2 (centres undefined) [Methiothepin maleate] + CCCCNC(=O)OCC#CI [3-iodo-2-propynyl butylcarbamate (IPBC)] | 2.06 ± 0.16 | 1.78 ± 0.1
39 | CN(C)C(=N)NC(=N)N [Metformin hydrochloride] + CCCCNC(=O)OCC#CI [3-iodo-2-propynyl butylcarbamate (IPBC)] | 85.9 ± 4.9 | 88 ± 2.2
40 | CC(C)(Oc1ccc(C2CC2(Cl)Cl)cc1)C(=O)O (centres undefined) [Ciprofibrate] + CCCCNC(=O)OCC#CI [3-iodo-2-propynyl butylcarbamate (IPBC)] | 78.9 ± 3.6 | 82.2 ± 1.7
41 | CC(=O)c1ccc2c(c1)N(CCCN1CCC(CCO)CC1)c1ccccc1S2 [Piperacetazine] + CCCCNC(=O)OCC#CI [3-iodo-2-propynyl butylcarbamate (IPBC)] | 55 | 94.8
42 | Nc1cc(C(Cl)=C(Cl)Cl)c(S(N)(=O)=O)cc1S(N)(=O)=O [Clorsulon] + CCCCNC(=O)OCC#CI [3-iodo-2-propynyl butylcarbamate (IPBC)] | 86.4 ± 2.2 | 90.8 ± 3.1
43 | COc1cccc2c1C(=O)c1c(O)c3c(c(O)c1C2=O)C[C@@](O)(C(=O)CO)C[C@@H]3O[C@H]1C[C@H](N)[C@@H](O)[C@H](C)O1 [Epirubicin hydrochloride] + CCCCNC(=O)OCC#CI [3-iodo-2-propynyl butylcarbamate (IPBC)] | 42.7 ± 0.48 | 95.33 ± 0.32
44 | CC(C(=O)O)c1ccc(N2Cc3ccccc3C2=O)cc1 (centres undefined) [Indoprofen] + CCCCNC(=O)OCC#CI [3-iodo-2-propynyl butylcarbamate (IPBC)] | 88.8 ± 11 | 91.2 ± 7.3
45 | C[C@H](O)C(=O)Nc1c(I)c(C(=O)NC(CO)CO)c(I)c(C(=O)NC(CO)CO)c1I [Iopamidol] + CCCCNC(=O)OCC#CI [3-iodo-2-propynyl butylcarbamate (IPBC)] | 101 ± 5.7 | 101 ± 3.8
46 | Cc1ccc(/C(=C\CN2CCCC2)c2ccccn2)cc1 [Triprolidine hydrochloride] + CCCCNC(=O)OCC#CI [3-iodo-2-propynyl butylcarbamate (IPBC)] | 96.1 ± 6.5 | 100 ± 1.6
47 | NC(=O)NC1NC(=O)NC1=O (centres undefined) [Allantoin] + CCCCNC(=O)OCC#CI [3-iodo-2-propynyl butylcarbamate (IPBC)] | 83.71 ± 0.48 | 89.2 ± 2.2
